Drawing on PubChem BioAssay AID574 (The Scripps Research Institute Molecular Screening Center, 2007), this text covers activation for 99 molecules.

Each structure is given as a SMILES string. The campaign covered roughly 65,000 compounds. About 450 (0.69%) were called active. Only a selection was taken, and actives are over-represented in it overall. A number with no mark means an inactive call.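 Rule for the calls: active = activation above a set limit, the screen-wide mean activation plus 3 SD (cut at about 8.5% in these data); inactive = the rest.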

For this test, the target named is 5-hydroxytryptamine receptor 1E (Homo sapiens) (UniProt P28566). The experiment in a line: activation of human serotonin 5HT1E receptor – cell-based, HTS, primary screen (AID 574).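 Note: 100% = positive control agonist at 1 µM giving full maximal response.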 The settings on record: CHO 5-HT1E Ga15 NFAT-bla reporter, FRET; at 6 µM; active compounds read high; 0% DMSO wells, 100% control agonist wells.
Chain of 5-hydroxytryptamine receptor 1E (Homo sapiens) (P28566 whole entry, looked up): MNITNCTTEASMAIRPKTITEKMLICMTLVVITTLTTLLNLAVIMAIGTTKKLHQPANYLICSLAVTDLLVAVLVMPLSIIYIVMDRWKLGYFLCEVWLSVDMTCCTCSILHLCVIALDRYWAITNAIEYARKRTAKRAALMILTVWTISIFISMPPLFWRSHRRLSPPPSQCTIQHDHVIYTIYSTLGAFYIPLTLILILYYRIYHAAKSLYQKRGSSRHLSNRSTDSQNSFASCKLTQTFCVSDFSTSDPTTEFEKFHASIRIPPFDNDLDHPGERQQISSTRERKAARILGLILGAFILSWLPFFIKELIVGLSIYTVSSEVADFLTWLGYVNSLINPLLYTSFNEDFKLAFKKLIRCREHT
Take `CCN(CC)C(=O)CCC(=O)Nc1ccc(C(=O)OC)cc1`: the activation was 20.5% (active).
Under `CC1(C)Cc2ccccc2-c2nnc(-c3cccc(O)c3)n21` stands 0.2%; under `Cc1ccnc(SCCn2c(N(C)Cc3ccccc3)nc3c2c(=O)n(C)c(=O)n3C)n1`, -0.1%.
To `Cc1cccc2c1N(CC(=O)OC(C)C)C(=O)C2=O` belongs 0.3%.
Turning to `Nc1nnnn1/N=C/c1cccs1`, the activation is -0.8%.
Take `CCN(CC)P(=O)(C(NC(=O)OC)C(F)(F)C(F)(F)C(F)(F)C(F)F)N(CC)CC` (centres undefined): the activation was 0.8%.
To `COc1ccc(S(=O)(=O)Nc2c(C)n(C)n(-c3ccccc3)c2=O)cc1` belongs -1.6%; to `CC1CCCC(NC(=O)CN2CCN(Cc3ccc(Cl)cc3)C2=O)C1C` (centres undefined), -0.6%.
As for `Cc1cnc(C(=O)OCC(=O)Nc2ccc(Cl)cc2Cl)cn1`, the activation is 0.2%.
In the case of `CCOc1ccccc1C1C(C(=O)OC)=CN(C)C=C1C(=O)OC`, the activation is 7.1%.
To `CCC1CCCCN1CCNS(=O)(=O)c1ccc2c(c1)CCN2C(C)=O` (centres undefined) belongs -0.3%; to `Cc1cccc(N2CCN(Cc3c(C)n(C)n(-c4ccccc4)c3=O)CC2)c1C`, 41.4% (active).
Under `CC(C)CNC(=O)C1CCCN(S(=O)(=O)c2ccc(-n3cnnn3)cc2)C1` (centres undefined) stands -0.3%.
Under `CCOC(=O)Cn1c2c(c(-c3ccccc3OC)cc1=O)CCCC2` stands -0.4%; under `N#Cc1nc(Cc2ccccc2)oc1NCCc1ccccc1`, -0.8%; under `Cc1nc(NCCN)c(C#N)c2c1COC(C)(C)C2`, -0.4%.
For the molecule `CC(=O)Nc1cccc(Oc2cc(C#N)c(C#N)cc2N2CCOCC2)c1`, the activation is -0.6%.
Turning to `CC(C)Cn1c(N)c(C(=O)NCc2cccs2)c2nc3ccccc3nc21`, the activation is 18.4% (active).
To `CC(=C1C(=O)c2ccccc2C1=O)N1CCN(c2ccccn2)CC1` belongs 0.2%; to `O=c1nc2s/c(=C\c3ccco3)c(=O)n2nc1Cc1ccccc1`, 17.9% (active); to `CCc1nnc(NC(=O)CSc2nc3c(c(=O)n2-c2ccccc2OC)SCC3)s1`, -0.6%.
Consider `Cc1cc(=O)n(C)c(=O)n1CCCNc1ccccc1`, for which the activation was -0.1%.
Under `Cn1c(CN2CCOCC2)nc2cc(NC(=O)c3ccc(Cl)cc3)ccc21` stands 0.6%; under `Cc1c(CN2CCC(C)CC2)c(=O)n(-c2ccccc2)n1C`, -0.1%; under `Clc1ccc(C=NC23CN4CN(CN(C4)C2)C3)cc1`, -0.1%.
In the case of `CC1CN(C2CCCCC2)c2nc3c(c(=O)n(C)c(=O)n3C)n2C1` (centres undefined), the activation is -0.2%.
Take `O=C(c1ccc2c(c1)C(=O)N(c1ccc(Cl)cc1)C2=O)N1CCN(c2ccccn2)CC1`: the activation is 0.4%.
With `Cc1ccc2nc(-c3ccc(SCC(=O)Nc4cc(C)on4)nc3)[nH]c2c1`, the activation is -0.4%.
For the molecule `CCn1c(Cc2ccccc2)nnc1SCc1nc2ccccc2c(=O)[nH]1`, the activation is -0.1%.
Under `CSc1nc2ccc(S(=O)(=O)N3CCc4ccccc43)cc2s1` stands 0.9%; under `CCn1c(=O)cc(OCC(=O)NCCCN2CCN(c3cccc(Cl)c3)CC2)c2ccccc21`, 7.6%.
Take `O=C(CCS(=O)(=O)Cc1ccccc1F)NCCCN1CCCCC1`: the activation is -1.2%.
Regarding `CCOC(=O)CSc1nnc(CNC(=O)Cc2ccccc2)n1-c1ccccc1OC`, the activation is -0.7%.
To `CCC(=O)Nc1nc(OC)cc(OC)n1` belongs -0.6%.
To `CCOc1ccc(Cn2c(SCCCCC#N)nc3c2c(=O)n(C)c(=O)n3C)cc1OCC` belongs 0.1%; to `O=C(COc1ccccc1)NCc1ccc2c(c1)OCO2`, -0.5%.
To `C=CCC(NCCCO)c1cccc(OC)c1OC` (centres undefined) belongs 10.3% (active).
Turning to `CCOC(=O)CCc1c(C)c(C#N)c2[nH]c3ccccc3n2c1=O`, the activation was -0.2%.
Take `CCCN1C(=O)C(NC(C)=O)c2cc(OC)ccc21` (centres undefined): the activation was 0.7%.
For `COc1cccc(OCC(O)CN2CCN(CCO)CC2)c1` (centres undefined), the activation is -0.1%.
As to `CC(C)(C)OC(=O)c1c(N)n(CCCN2CCCC2=O)c2nc3ccccc3nc12`, the activation was 2.2%.
Under `Fc1ccccc1CCNc1nnnn1-c1ccccc1` stands -0.5%.
On to `COc1ccc(S(=O)(=O)Nc2ccc3c(c2)OCO3)cc1Cl`, for which the activation is -1.3%.
`Cn1c(NC(=O)c2ccco2)c(-c2ccccc2Cl)c(=O)c2ccccc21`: the activation was 0.2%.
Under `O=C(CN(Cc1ccccc1)C(=O)c1ccc2c(c1)OCCO2)NCc1ccc2c(c1)OCO2` stands -1.2%; under `CN1CCN(CCCNC(=O)c2cc3c(=O)oc4ccccc4c3s2)CC1`, 14.9% (active).
To `Cc1cc(=O)n2nc(N3CCCC(C(=O)N4CCN(C)CC4)C3)sc2n1` (centres undefined) belongs 0%.
With `O=S(=O)(c1ccc(OCC(O)CN2CCN(c3ccccc3Cl)CC2)cc1)N1CCOCC1` (centres undefined), the activation is 1.6%.
For `CCCN(c1ccc(C(C)C)cc1)S(=O)(=O)c1c(C)[nH]c(=O)[nH]c1=O`, the activation was -0.3%.
Take `CC1CN(c2cc(=O)n(Cc3ccc(F)cc3)c(=O)[nH]2)CC(C)O1` (centres undefined): the activation was 0.8%.
Under `COC(=O)c1ccc(NC(=O)c2ccco2)cc1` stands 0.1%.
Regarding `CC(=O)OCc1cc(=O)n(C)c(=O)n1C`, the activation was -1.2%.
Consider `CCOC(=O)c1sc(NC(=O)CCN2CCOCC2)c(C(=O)OCC)c1C`, for which the activation is -0.8%.
Regarding `O=C(Nc1c(Cl)cccc1Cl)C1CCC1`, the activation is 0.5%.
To `Cn1c(C(=O)NCCCN2CCN(c3cccc(Cl)c3)CC2)cc2c(=O)n(C)c3ccccc3c21` belongs 14.6% (active); to `O=C(CS(=O)(=O)Cc1ccccc1)Nc1cccnc1`, 1.1%; to `COc1cccc(C(CC(=O)NCCN2CCOCC2)NS(=O)(=O)c2ccc(C)cc2)c1OC` (centres undefined), 0.5%.
In the case of `CCc1c(C)sc(NC(=O)OC)c1C(=O)N1CCOCC1`, the activation is 14.2% (active).
To `CCC(=O)Nc1ccccc1N1CCN(S(C)(=O)=O)CC1` belongs -0.7%; to `CC(C)OC(=O)CN1C(=O)c2ccccc2C1=O`, 0.5%.
Under `Cc1ccc(-c2cc(C(F)(F)F)n3nc(C(=O)N4CCCC4)cc3n2)cc1` stands 0.8%; under `COCCCN1C(=O)c2ccc(C(=O)Nc3ccc(OC)cc3OC)cc2C1=O`, -0.6%; under `CCS(=O)(=O)N1CCN(C(=O)c2cccs2)CC1`, 0.5%.
Under `CCOC(=O)CSc1nc2sc3c(c2c(=O)[nH]1)CC(C)(C)OC3` stands -0.1%.
As for `COc1ccc(C(=O)n2nc(-c3ccc(C)cc3)nc2N)cc1OC`, the activation was 0%.
To `Cc1ccccc1NC(=O)c1cnn(-c2ccccc2)c1NC(=O)c1ccco1` belongs 0.5%; to `O=C(Nc1nnc(-c2ccc(Cl)cc2)o1)c1ccccc1Br`, -0.9%.
To `Cc1ccc(CNC(=O)CCCNC(=O)c2ccc(Cl)cc2)n1C` belongs -0.6%; to `COc1cccc2cc(C(=O)N(C)C)c(=O)oc12`, 0.2%.
With `CCN(CCCNC(=O)C1CCN(S(=O)(=O)c2cnc[nH]2)CC1)c1ccccc1`, the activation was -0.1%.
Under `Cn1c(=O)cc(OCCCC(=O)N2CCN(Cc3ccc4c(c3)OCO4)CC2)c2ccccc21` stands 0.8%.
To `CC(CCO)Nc1nc2c([nH]1)c(=O)n(C)c(=O)n2C` (centres undefined) belongs -1.6%.
Under `Cc1nn(-c2cc(Cl)ccc2N)c(=O)c2ccccc12` stands -0.1%; under `CC1CCCC(N2CCN(C(=O)c3ccc(F)cc3)CC2)C1` (centres undefined), -0.1%.
On to `COCCCNC(=O)COc1cc(C)c(Cl)c(C)c1`, for which the activation was -0.3%.
For the molecule `Cc1cc(C(=O)COC(=O)c2cccs2)c(C)n1-c1c(C)n(C)n(-c2ccccc2)c1=O`, the activation is -0.2%.
For the molecule `Cc1cc(=O)cc(C)[nH]1`, the activation was 33.2% (active).
Take `CCOc1ccc(NC(=O)N2CCN(CC)CC2)cc1`: the activation is -0.5%.
Regarding `COc1ccc(S(=O)(=O)Nc2ccc(S(=O)(=O)N3CCCCC3)cc2)cc1OC`, the activation is 0.4%.
To `COc1ccc2c(c1)OC(O)(C(F)(F)C(F)F)CC2=O` (centres undefined) belongs 12% (active); to `Cc1ccc(NC2=NC(c3ccccc3)n3c(nc(C)cc3=O)N2)cc1` (centres undefined), 0.3%; to `COc1ccc(OCC(=O)OCC(=O)Nc2ccc(S(=O)(=O)N3CCCCC3)cc2)cc1`, -0.3%.
Under `CN(C)CCCn1c(N)c(C#N)c2nc(C#N)c(C#N)nc21` stands 3.5%.
Under `C[C@@H](Nc1nc(-c2ccccc2)nc2c1oc1ccccc12)C(=O)O` stands -0.7%; under `CCN(Cc1ccccc1)C(=O)CSc1nc(C)cc2c1C(=O)OC2`, -0.3%.
Consider `CCOC(=O)N1CCC(NC(=O)c2ccc3nc(N4CCOCC4)sc3c2)CC1`, for which the activation was -0.6%.
Take `O=C(Nc1c(-c2ccccc2)nc2c(Br)cc(Br)cn12)c1ccco1`: the activation is -0.3%.
On to `Cn1nnnc1SCc1cc(=O)[nH]c2ccccc12`, for which the activation is -0.5%.
To `CN(C(=O)C1CCOC1)c1nnc(-c2cccnc2)s1` (centres undefined) belongs -1.1%.
To `O=C(Nc1ccccc1)Nc1ccccc1C(=O)NCc1ccco1` belongs -0.6%; to `CCOc1ccc2nc(NC(=O)CSc3nc4c(c(=O)n(C)c(=O)n4C)n3CC)sc2c1`, -0.3%.
For `COc1ccc(C(=O)Nc2cccnc2)cc1C(=O)Nc1cccnc1`, the activation was 0.1%.
With `Cc1nc2c(-c3ccccc3)c(C)[nH]n2c(=O)c1Cl`, the activation was -0.7%.
Under `CCCCOc1ccccc1/C=c1/sc2nc(-c3oc4ccccc4c3C)nn2c1=O` stands 0.1%; under `O=C(/C(=N\O)n1cncn1)c1ccc(Br)cc1Br`, 0.1%; under `CC(C)=C(NC(=O)c1ccco1)C(=O)NCCc1nc2ccccc2[nH]1`, 1.5%.
Under `COc1ccc(C2OC(=O)CC2C(=O)NC(C)C)cc1` (centres undefined) stands 0.2%; under `CCOc1cc(NC(=O)c2ccco2)c(OCC)cc1NC(=O)COc1ccccc1`, 9.5% (active); under `CCCOc1ccc(/C(O)=C2/C(=O)C(=O)N(CCN(C)C)C2c2ccc(OC)c(OC)c2)cc1` (centres undefined), -0.3%.
